Test results as given in PubChem BioAssay (NCI).
About 83,000 compounds went through this panel and 20% of them were active in at least one assay; those are over-represented in the sample as a whole.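 Each cell line was grown in a 96-well plate and treated with one concentration of compound for 48 hours. Values below 10 were considered active.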 A number with no mark means an inactive call. Active and inactive are the calls of the source.

system: NCI-H23 lung; assay: NCI-60 one-dose screen, 48 h (100 = growth as untreated, 0 = no growth, -100 = all killed); settings: 10 µM

Row | SMILES | growth
1 | COc1cc(C2CC(=O)Nc3c2c(C)nn3-c2nc3ccccc3[nH]2)cc(OC)c1O (stereo not drawn) | 36.8%
2 | CCCCC(CC#N)(CCC)CCC | 105%
3 | COc1cc(C)c2sc3ccccc3c(=O)c2c1NCCN(C)C | 76.3%
4 | O=C(CCl)N1c2ccccc2Sc2ccc3ccccc3c21 | -76.5% (active)
5 | CCOC(=O)Nc1ccc2c(c1)C(=O)N(CC)c1ccccc1O2 | 30.1%
6 | COc1ccc(/C=C(\c2cc(OC)c(OC)c(OC)c2)c2nnc(-c3cccs3)o2)cc1 | 76.1%
7 | COc1ccc(-c2cc(/C=C/C(=O)c3ccc(N)cc3)[nH]n2)cc1OC | 51.6%
8 | CCCCCCCCCCSC(=N)N (tested in a mixture with another compound) | 80%
9 | CC(=O)CS(C)(=O)=O | 102%
10 | Nc1ccc2c(c1)Cc1cc(N)c(Cl)cc1-2 | 103%
11 | CCOC(=O)c1cc(-c2ccccc2)nc(N)n1 | 99.5%
12 | CCCOCC(O)CNCCN (stereo not drawn) | 109%
13 | O=C(Nc1ccc(OCc2nnc(-c3ccccc3)o2)c(F)c1)Nc1ccc(Cl)c(Cl)c1 | 53%
14 | Cc1[nH]nc2c(=S)[nH]c(=O)[nH]c12 | 103%
15 | CCC(OC(=O)CC(C)C)c1ccccc1 (stereo not drawn) | 98.8%
16 | C/C=C\COc1cc(C)c(Cl)cc1Cl | 111%
17 | CC(=O)N(O)c1ccc(/C=C/c2ccccc2)cc1 | 31%
18 | CCOC(=O)c1c(C(F)(F)F)n([O-])c2ccc(OC)cc2[n+]1=O | 30.3%
